# This is a sample that favours compounds with a hit; in the whole collection about 2.4% have one here.
# M1 ag parental – nonselective activator or artifact in parental CHO-K1 cells | activation, % at 3 µM | Fluo-8 calcium fluorescence; scaled to maximal ATP response, vehicle zero | 360,000 compounds, 0.48% hits; in the data active = activation above about 15%;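 also: untransfected CHO-K1 host cells lacking M1 receptor as counterscreen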
# M1 ag – human M1 muscarinic receptor agonism; P11229; CHO-K1 hM1, Fluo-8 calcium fluorescence, agonist mode; 0% DMSO, 100% acetylcholine EC100; activation, % at 3 µM; 360,000 compounds, 0.33% hits; AID 588814;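 active = activation above the run's mean compound activation plus 3 SD, cut at about 16% in these data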;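 also: peak over basal fluorescence ratio within a 140 s kinetic read after compound addition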
# Target sequence (P11229 whole entry, looked up): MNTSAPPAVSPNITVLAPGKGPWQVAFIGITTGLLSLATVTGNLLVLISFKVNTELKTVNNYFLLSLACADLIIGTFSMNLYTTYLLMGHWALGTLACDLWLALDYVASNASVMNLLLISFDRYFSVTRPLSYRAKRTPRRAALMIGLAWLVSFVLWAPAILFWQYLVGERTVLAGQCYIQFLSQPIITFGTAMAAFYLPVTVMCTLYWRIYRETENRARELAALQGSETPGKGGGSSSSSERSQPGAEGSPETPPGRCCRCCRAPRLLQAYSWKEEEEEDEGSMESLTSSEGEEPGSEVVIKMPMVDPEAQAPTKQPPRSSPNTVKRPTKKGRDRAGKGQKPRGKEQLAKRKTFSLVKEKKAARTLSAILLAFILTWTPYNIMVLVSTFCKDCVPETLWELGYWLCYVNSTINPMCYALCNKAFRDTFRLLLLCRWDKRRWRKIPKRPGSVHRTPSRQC
# CHRM1 PAM – positive allosteric modulators of human M1 muscarinic receptor; CHO-K1 hM1, Fluo-8 calcium fluorescence, ACh EC20; 0% = ACh EC20, 100% = maximal ACh; activation, % at 3 µM; 360,000 compounds, 0.088% hits; in the data active = activation above about 19%, passing the limit was not always enough
# CHO-K1 Ca PAM – counter-screen for M1 PAMs: effect in parental CHO-K1 cells | 360,000 compounds, 0.02% hits | ATP EC20, Fluo-8 calcium fluorescence; 0% at ATP EC20, 100% at ATP max | activation, % at 3 µM;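 active = activation above the run cutoff, the mean activation of all test compounds plus 3 SD, cut at about 40% in these data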;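 also: peak over basal fluorescence ratio in a 140 s read after ATP addition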
# CHO-K1 Ca antag – nonselective inhibitor or artifact in parental CHO-K1 cells. ATP-induced calcium, Fluo-8 fluorescence. inhibition, % at 3 µM. 360,000 compounds, 0.6% hits;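 active = inhibition above a per-plate cutoff, the plate's mean sample inhibition plus 3 SD, cut at about 24% in these data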;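 also: 0% = DMSO plus EC80 ATP and 100% = DMSO alone without ATP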
# CHRM1 antagonist – blocks human M1 muscarinic receptor | P11229 | CHO-K1 hM1, Fluo-8 calcium fluorescence, ACh EC80 antagonist | inhibition, % at 3 µM | 360,000 compounds, 1.3% hits;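 active = percent inhibition above its own plate's cutoff, namely the mean of that plate's compound wells plus 3 SD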;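 also: peak over basal fluorescence ratio during 140 s after agonist addition; 0% = ACh EC80 plus DMSO and 100% = DMSO alone without agonist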
# Numbers without * were called inactive; . = no result shown.
SMILES,M1 ag parental,M1 ag,CHRM1 PAM,CHO-K1 Ca PAM,CHO-K1 Ca antag,CHRM1 antagonist
Cc1onc(-c2ccccc2)c1CNS(=O)(=O)c1ccccc1[N+](=O)[O-],0.9,-1.4,1.0,-14.7,6.4,0.5
CCC(=O)NC(=S)NNC(=O)c1ccc(OC)cc1,0.1,-3.8,-1.2,-3.2,-12.4,0.4
CCN=C(NCC)SC1CC(=O)N(c2ccccc2)C1=O (configuration not stated),5.9,3.5,-17.1,-2.1,19.6,25.1*
O=C1NC(=O)C2(N1)C(=O)c1cccc3cccc2c13 (configuration not stated),99.8*,49.0*,-9.1,0.6,20.3,6.0
CC(Cc1ccsc1)NC(=O)CCc1nnc(COc2ccccc2)o1 (configuration not stated),0.9,-5.9,7.0,18.7,-15.4,-8.8
Nc1c(C(=O)NCc2ccc3c(c2)OCO3)nnn1Cc1ccc(Br)cc1,17.9*,16.5*,6.5,19.3,-2.6,-0.5
CCn1c(CCC(=O)O)nc2cc(S(=O)(=O)N(C)C)ccc21,-0.3,-6.8,3.6,-15.5,29.9*,-4.7
C[C@H](CO)N1C[C@H](C)[C@@H](CN(C)C(=O)Nc2ccc(C(F)(F)F)cc2)Oc2c(NC(=O)Nc3ccc(C(F)(F)F)cc3)cccc2C1=O,3.4,0.4,3.4,20.9,-10.3,-0.9
CCCCOc1ccccc1NC(=O)c1scc2c1OCCO2,2.3,-4.8,-0.9,52.8*,-24.5,0.2
CCN1C(=C(C#N)C#N)C=Cc2cc(C)ccc21,1.0,-9.5,-9.4,9.2,-2.3,9.1
Cc1cccc(-c2ccc3c(c2)C2CC3CCN2)c1 (configuration not stated),0.6,-9.9,-27.1,1.7,7.4,32.2
COc1ccc(CN2CCCCCC2)cc1,-0.3,-8.1,4.0,-21.9,25.3*,-6.1
COc1ccc(-c2nc3ccccc3c(=O)n2-c2c(C)n(C)n(-c3ccccc3)c2=O)cc1,0.5,-0.5,8.9,-22.2,5.3,-11.6
CCOCc1c(C(=O)NCC(c2ccco2)N2CCCC2)oc2ccccc12 (configuration not stated),-0.5,-8.5,-17.9,-19.6,14.3,28.0*
CCOCCCNc1ncnc2c1[nH]c1ccccc12,5.9,-0.8,-9.1,1.7,3.8,18.2
O=C1CN(S(=O)(=O)c2cc(C(F)(F)F)ccc2Cl)CCN1,-0.1,8.2,30.1*,11.5,-12.4,5.6
Cc1ccc(S(=O)(=O)n2ccc3c2CCCC3=O)cc1,1.2,-7.8,-27.4,8.4,7.3,54.1*
OC(C#CCCN1CCCCC1)(c1ccccc1)c1ccccc1,0.4,-3.4,-27.3,10.3,-9.9,99.2*
N#C/C(=C\c1ccc(N2CCOCC2)o1)C(=O)NC1CCCCC1,15.8*,14.5,-2.6,12.1,0.1,3.9
O=C(Nc1ccc(Cl)cc1)N1CCC(c2nc(-c3ccc(F)cc3)no2)CC1,12.5,-3.5,-33.2,-11.9,15.6,57.9*
CCN(CC)S(=O)(=O)c1ccc(N2Cc3ccccc3C2=N)cc1,4.9,-3.4,-9.3,8.2,-1.7,29.9*
C=CCSc1nc2sc3c(c2c(=O)n1-c1ccccc1)CCN(C)C3,3.8,-8.1,-22.9,3.2,0.9,36.9*
CN(C)S(=O)(=O)c1ccc2c(c1)nc(CCC(=O)O)n2C,-0.1,-5.0,4.4,5.4,4.3,-2.3
COc1ccc(OC)c(CN2C(=O)c3ccccc3C2c2nnnn2C2CCCC2)c1 (configuration not stated),0.0,.,.,7.8,-13.4,.
O=C1Nc2cc(C(=O)NCCCN3CCCC3)ccc2S/C1=C/c1ccccc1F,-0.1,-5.5,5.6,24.1,2.8,-11.0
SMILES,M1 ag parental,M1 ag,CHRM1 PAM,CHO-K1 Ca PAM,CHO-K1 Ca antag,CHRM1 antagonist
COc1ccc(NC(=O)c2cc(-c3ccc(F)cc3OC(C)C)n[nH]2)cn1,5.2,-3.5,-4.7,19.9,5.4,8.0
CNCCOc1ccccc1-c1ccccc1,0.5,-6.0,-4.4,11.3,-12.3,3.6
COC(=O)C(C)(C)ONC(=O)Nc1ccc(C)cc1,0.1,-6.5,5.5,16.5,-12.3,-15.1
CC1CCCC(C)N1CCCNC(=O)c1ccc2c(c1)NC(=O)c1ccccc1S2 (configuration not stated),0.2,-6.1,-24.5,0.3,-10.7,83.9*
CCNc1nc(NC(C)C)nc(-c2ccncc2)n1,-0.1,-3.2,2.7,2.6,2.0,-7.9
CCCCN1C(=O)C(CC(=O)NC2CCCC2)CC(C(=O)N(CC)CC)=C1C (configuration not stated),-0.5,-0.3,13.4,-3.6,26.2*,-7.2
Cc1cc(C)c2c(=O)n(CC(=O)Nc3cccc(Cl)c3C)sc2n1,18.5*,16.5*,-0.1,2.8,3.8,20.3
CCCC(=O)N1CCCC(c2cc(C(=O)Nc3ccccc3)no2)C1 (configuration not stated),-0.2,-8.2,2.4,-15.2,23.8*,-8.8
COC(=O)C1CC(O)CN1C(=O)Nc1cccc(C(F)(F)F)c1 (configuration not stated),-0.8,-2.1,11.9,-18.4,29.1*,-3.4
N#Cc1ccc(C=NN2CCCCCC2)cc1,1.5,-4.7,-2.4,8.5,-14.3,-15.1
O=C(C[C@H]1C[C@@H]2c3cc(NC(=O)c4ccc5c(c4)OCO5)ccc3O[C@@H]2[C@H](CO)O1)NCc1cc(F)ccc1F,0.0,-3.9,-12.2,-14.4,14.7,19.8
CCCS(=O)(=O)NC(=O)C1(C)CCCN(C(=O)c2cc(F)ccc2C)C1 (configuration not stated),0.1,-1.8,-0.7,-4.1,1.6,5.4
COC(=O)CN1C(=O)CSc2ccc(S(=O)(=O)N3CCC(C)CC3)cc21,-0.1,-4.8,4.6,13.8,6.4,-8.4
O=C(c1ccc2c(c1)OCO2)C1CCCN(Cc2cccc(C(F)(F)F)c2)C1 (configuration not stated),-0.2,-7.1,-24.1,-1.3,-1.5,63.4*
Cc1ccc(-c2csc(N/N=C/c3ccco3)n2)cc1,0.2,-4.4,0.0,21.2,-11.0,-1.2
CC1(C(=O)OCC(=O)NC(=O)NCc2ccccc2)CC1(Cl)Cl (configuration not stated),15.2*,-6.2,7.9,19.1,-10.4,-3.7
CCOC(=O)c1ccc(S(=O)(=O)N2CC(=O)Nc3ccccc32)cc1,1.0,-7.2,-1.2,13.4,-12.5,-2.0
O=Nc1c(O)n(Cc2cccc(Cl)c2)c2ccccc12,-0.4,19.9*,26.1*,-7.7,5.4,-16.5
O=c1c(/C=C(\O)c2ccccc2)nc2ccccc2n1-c1ccccc1,3.4,21.7*,-8.9,13.3,1.1,18.8
CC(C)C[C@H]1CNC(=S)N1CC1CCCN1C[C@H](CC(C)C)N1C[C@H](CC(C)C)N(CCc2ccccc2)C1=S (some centres not stated),0.3,-6.1,-2.8,2.8,0.0,-2.4
O=C(CSc1nnnn1C1CC2CCC1C2)Nc1ccnc2ccccc12 (configuration not stated),12.8,6.4,-15.8,1.5,36.5*,32.3*
